Test results reported in PubChem BioAssay AID1159580 (chemical genetic matrix, 2015).
Where “and” joins values, the source holds several entries; their conditions need not be identical. Identical values can stand only once. In all, about 5,500 compounds went through this assay and about 2,000 (36%) were called active. Inconclusive results (about 18%) are left out. Rule as the data show it: active = normalized growth mostly below about 0.91 (no sharp cut-off); inconclusive = no clear call, values can overlap the other calls; inactive = mostly above about 0.92. Some of the results follow.

Assay: chemical genetic growth profiling, strain panel (AID 1159580);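 also: tested at 20 µM; growth read once vehicle control cultures reached saturation at 30 °C; 1 = growth at the plate median or of vehicle wells; lower values mean less growth of the strain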
Conditions: growth OD

Measured: normalized growth

COC(=O)COc1ccc(Cl)cc1Cl
inactive: S. cerevisiae deletion strains, locus YAL013W, strain DEP1, hits give low values 1 | S. cerevisiae deletion strains, locus YBR021W, strain FUR4, hits give low values 1.01 | S. cerevisiae deletion strains, locus YBR229C, strain ROT2, hits give low values 1.01 | S. cerevisiae deletion strains, locus YCL029C, strain bik1, hits give low values 1.02 | S. cerevisiae deletion strains, locus YDL035C, strain GPR1, hits give low values 1.02 | S. cerevisiae deletion strains, locus YDL074C, strain BRE1, hits give low values 1.03 | S. cerevisiae deletion strains, locus YDL101C, strain DUN1, hits give low values 1.01 | S. cerevisiae deletion strains, locus YDL134C, strain PPH21, hits give low values 1.01 | S. cerevisiae deletion strains, locus YDL185W, strain tfp1, hits give low values 1.01 | S. cerevisiae deletion strains, locus YDL192W, strain arf1, hits give low values 1.02 | S. cerevisiae deletion strains, locus YDR101C, strain arx1, hits give low values 1.02 | S. cerevisiae deletion strains, locus YDR150W, strain NUM1, hits give low values 1 | S. cerevisiae deletion strains, locus YDR162C, strain NBP2, hits give low values 0.996 | S. cerevisiae deletion strains, locus YDR318W, strain mcm21, hits give low values 1.02 | S. cerevisiae deletion strains, locus YDR388W, hits give low values 1.02 | S. cerevisiae deletion strains, locus YDR502C, strain sam2, hits give low values 1.02 | S. cerevisiae deletion strains, locus YEL061C, strain CIN8, hits give low values 1 | S. cerevisiae deletion strains, locus YER110C, hits give low values 1.01 | S. cerevisiae deletion strains, locus YER155C, strain BEM2, hits give low values 1 | S. cerevisiae deletion strains, locus YER167W, strain BCK2, hits give low values 1 | S. cerevisiae deletion strains, locus YGL078C, strain dbp3, hits give low values 1.01 | S. cerevisiae deletion strains, locus YGL086W, strain mad1, hits give low values 1 | S. cerevisiae deletion strains, locus YGL248W, strain PDE1, hits give low values 1.01 | S. cerevisiae deletion strains, locus YGR078C, strain PAC10, hits give low values 1.02 | S. cerevisiae deletion strains, locus YGR135W, strain pre9, hits give low values 1.02 | S. cerevisiae deletion strains, locus YGR229C, strain SMI1, hits give low values 1.01 | S. cerevisiae deletion strains, locus YGR252W, strain gcn5, hits give low values 1.04 | S. cerevisiae deletion strains, locus YHR030C, strain SLT2, hits give low values 1.01 and 1.04 | S. cerevisiae deletion strains, locus YHR079C, strain IRE1 (second series), hits give low values 1.01 | S. cerevisiae deletion strains, locus YHR079C, strain IRE1, hits give low values 1.03 | S. cerevisiae deletion strains, locus YHR094C, strain hxt1, hits give low values 1.02 | S. cerevisiae deletion strains, locus YHR129C, strain ARP1, hits give low values 1.01 | S. cerevisiae deletion strains, locus YHR200W, strain rpn10, hits give low values 1.01 | S. cerevisiae deletion strains, locus YIL066C, strain RNR3, hits give low values 1.02 | S. cerevisiae deletion strains, locus YIL073C, strain SPO22, hits give low values 1.08 | S. cerevisiae deletion strains, locus YIL125W, strain kgd1, hits give low values 1.01 | S. cerevisiae deletion strains, locus YIR030C, strain dcg1, hits give low values 1.02 | S. cerevisiae deletion strains, locus YJL095W, strain BCK1, hits give low values 1 and 1.05 | S. cerevisiae deletion strains, locus YJL134W, strain LCB3, hits give low values 1 | S. cerevisiae deletion strains, locus YJL168C, strain set2, hits give low values 1.02 | S. cerevisiae deletion strains, locus YJL187C, strain SWE1 (second series), hits give low values 1.01 | S. cerevisiae deletion strains, locus YJR043C, strain POL32, hits give low values 1.01 | S. cerevisiae deletion strains, locus YJR066W, strain TOR1, hits give low values 0.975 | S. cerevisiae deletion strains, locus YJR075W, strain HOC1, hits give low values 1.01 | S. cerevisiae deletion strains, locus YKL009W, strain mrt4, hits give low values 1.03 | S. cerevisiae deletion strains, locus YKL068W, hits give low values 1.01 | S. cerevisiae deletion strains, locus YKL085W, strain MDH1 (second series), hits give low values 0.993 | S. cerevisiae deletion strains, locus YKL085W, strain MDH1, hits give low values 0.993 | S. cerevisiae deletion strains, locus YKL190W, strain CNB1, hits give low values 1.01 | S. cerevisiae deletion strains, locus YKR001C, strain vps1, hits give low values 1.04 | S. cerevisiae deletion strains, locus YLR039C, strain RIC1, hits give low values 1.02 | S. cerevisiae deletion strains, locus YLR058C, strain SHM2, hits give low values 1.02 | S. cerevisiae deletion strains, locus YLR102C, strain apc9, hits give low values 1.01 | S. cerevisiae deletion strains, locus YLR113W, strain HOG1, hits give low values 0.974 | S. cerevisiae deletion strains, locus YLR262C, strain YPT6, hits give low values 1.06 | S. cerevisiae deletion strains, locus YLR268W, strain sec22, hits give low values 1.03 | S. cerevisiae deletion strains, locus YLR330W, strain CHS5, hits give low values 1.01 | S. cerevisiae deletion strains, locus YLR342W, strain FKS1 (second series), hits give low values 1.01 | S. cerevisiae deletion strains, locus YLR371W, strain rom2, hits give low values 1.01 | S. cerevisiae deletion strains, locus YLR418C, strain cdc73, hits give low values 1.04 | S. cerevisiae deletion strains, locus YML016C, strain PPZ1, hits give low values 1.01 | S. cerevisiae deletion strains, locus YML032C, strain rad52, hits give low values 1.02 | S. cerevisiae deletion strains, locus YML124C, strain tub3, hits give low values 1.02 | S. cerevisiae deletion strains, locus YMR078C, strain ctf18, hits give low values 1.03 | S. cerevisiae deletion strains, locus YMR223W, strain ubp8, hits give low values 1.02 | S. cerevisiae deletion strains, locus YMR263W, strain SAP30, hits give low values 1 | S. cerevisiae deletion strains, locus YMR307W, strain GAS1, hits give low values 1.02 | S. cerevisiae deletion strains, locus YNL067W, strain RPL9B, hits give low values 1 | S. cerevisiae deletion strains, locus YNL128W, strain TEP1, hits give low values 1.01 | S. cerevisiae deletion strains, locus YNL153C, strain GIM3, hits give low values 1.01 | S. cerevisiae deletion strains, locus YNL183C, strain NPR1, hits give low values 0.969 | S. cerevisiae deletion strains, locus YNL233W, strain BNI4, hits give low values 1 | S. cerevisiae deletion strains, locus YNL250W, strain rad50, hits give low values 1.01 | S. cerevisiae deletion strains, locus YNL271C, strain bni1, hits give low values 1 | S. cerevisiae deletion strains, locus YNL298W, strain CLA4, hits give low values 1.04 | S. cerevisiae deletion strains, locus YNL307C, strain MCK1, hits give low values 1.03 | S. cerevisiae deletion strains, locus YNL322C, strain KRE1, hits give low values 1.01 | S. cerevisiae deletion strains, locus YNR052C, strain pop2, hits give low values 1.03 | S. cerevisiae deletion strains, locus YOL006C, strain TOP1, hits give low values 1.02 | S. cerevisiae deletion strains, locus YOL012C, strain htz1 1.19 | S. cerevisiae deletion strains, locus YOL147C, strain pex11, hits give low values 1.01 | S. cerevisiae deletion strains, locus YOR061W, strain CKA2, hits give low values 0.997 | S. cerevisiae deletion strains, locus YOR069W, strain VPS5, hits give low values 1 | S. cerevisiae deletion strains, locus YOR136W, strain idh2, hits give low values 1.02 | S. cerevisiae deletion strains, locus YOR144C, strain elg1, hits give low values 1.02 | S. cerevisiae deletion strains, locus YOR184W, strain ser1, hits give low values 1.03 | S. cerevisiae deletion strains, locus YOR231W, strain MKK1, hits give low values 1.04 | S. cerevisiae deletion strains, locus YOR316C, strain cot1, hits give low values 1.01 | S. cerevisiae deletion strains, locus YPL055C, strain LGE1, hits give low values 1.02 | S. cerevisiae deletion strains, locus YPL241C, strain CIN2, hits give low values 1 | S. cerevisiae deletion strains, locus YPL256C, strain CLN2, hits give low values 1.05 | S. cerevisiae deletion strains, locus YPR119W, strain clb2, hits give low values 1.01 | S. cerevisiae deletion strains, locus YPR141C, strain kar3, hits give low values 1.01 | S. cerevisiae deletion strains, locus YPR163C, strain tif3, hits give low values 1.02 | S. cerevisiae deletion strains, locus YPR167C, strain met16, hits give low values 1.01 | S. cerevisiae deletion strains, strain wtn01, hits give low values 1.01 | S. cerevisiae strains, strain wild type, hits give low values 1
